From PubChem BioAssay
KCNQ2 pot = potentiators of rat KCNQ2 potassium channel. B-score at 10 µM. CHO-K1 KCNQ2, FluxOR thallium flux fluorescence; hits give high values. 0.54% of 310,000 active. AID 2239, 2010;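 active = fluorescence ratio B-score at least 3 SD of library B-scores, with initial fluorescence B-score within 3 of them, cut at about 5.3 in these data; same plate scores as AID 2156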;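 also: B-score of peak minus minimum over baseline fluorescence ratio after K+ and Tl+ stimulus; positive B-score means potentiation of KCNQ2 with more thallium influx and brighter signal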
KCNQ2 block = rat KCNQ2 potassium channel inhibitors, primary screen, cell-based, CHO-K1, FluxOR thallium flux, B-score | AID 2156, 2009 | 1.1% of 310,000 active | Potassium voltage-gated channel subfamily KQT member 2 (Rattus norvegicus), O88943 | B-score at 10 µM | 20 min; hits give low values;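 active = fluorescence ratio B-score at most minus 3 library SDs, with starting brightness B-score within 2 library SDs, cut at about -5.5 in these data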
Numbers without * were called inactive; i = inactive; · = no result shown. The list is not random: actives were taken first. Their share in the collection is about 1.6%.

SMILES | KCNQ2 pot | KCNQ2 block
COP(=O)(NC(=O)C(Cl)(Cl)Cl)OC | 2.1 | i
COc1ccc(C(C)=O)cc1CC(C(=O)c1ccccc1)N(C)C (stereo not drawn) | · | i
c1ccc(P(c2ccccn2)c2ccccn2)cc1 | 0.57 | i
CC(C)n1c(=O)c(C=Nc2cccc([N+](=O)[O-])c2)c(O)n(CCc2ccccc2)c1=O | -6.7 | -6.7*
CCCCn1c(=O)c(C(=O)NCc2ccccc2OC)c(O)c2ccccc21 | -6.2 | -6.2*
Clc1cccc(C2NCCc3[nH]cnc32)c1 (stereo not drawn) | 1.1 | i
COc1ccc(-n2c(/C=C/c3ccc4c(c3)OCO4)nc3ccccc3c2=O)cc1 | · | i
CCCCn1c(O)c(C(C)=Nc2ccc(C(=O)O)cc2)c(=O)[nH]c1=O | 5.6* | i
COc1ccccc1-n1c(O)c(/C=N/NC(=S)Nc2ccccc2)c(=O)[nH]c1=S | 0.25 | i
COc1cc(C)c(-c2nc(CN3C[C@@H]4C[C@@H](C3)c3cccc(=O)n3C4)c(C)o2)cc1C | -5.8 | -5.8*
CN(CC(=O)Nc1ccccc1-c1ccccc1)C1CCCCC1 | -6.4 | -6.4*
COC(=O)C1=C(c2ccc(S(C)(=O)=O)cc2)C[C@@H]2CC[C@H]1N2C(=O)NCC1CC1 | 0.38 | i
O=P(Nc1cccc(Cl)c1)(Oc1ccccc1)Oc1ccccc1 | -5.6 | -5.6*
Cc1ccsc1C(=O)C1CCCN(Cc2ccc(-n3cccn3)cc2)C1 (stereo not drawn) | · | i
CCc1ccc(CNCCc2ccc(F)cc2)cc1 | · | i
Cc1ccc(-c2cc(-c3ccccc3)cc(-c3ccccc3)[n+]2-c2ccccc2C(=O)O)cc1 | · | i
Cc1ccc(C2C(S(C)(=O)=O)=C(O)C(=O)N2c2ccccc2)cc1 (stereo not drawn) (tested in a mixture with another compound) | · | i
COP(=O)(OC)C1(Nc2ccc(C)cc2)CCCCC1 | 0.11 | i
CC(C)OP(=O)(O)NC(=O)c1ccccc1 | · | i
CCCCN1C(=O)C(C2c3ccccc3C(=O)N2Cc2ccccc2)C(=O)NC1=S (stereo not drawn) | 1.4 | i
COc1ccc(/C=N\N=C(N)N)cc1 | 1.1 | i
CP(=O)(O)CN1CCCCC1 | 0.99 | i
CC(C)n1c(=O)c(C=Nc2ccc(S(N)(=O)=O)cc2)c(O)n(Cc2ccco2)c1=O | 1 | i
C=CCn1c(O)c(C(C)=NCCN2CCN(C(=S)NC)CC2)c(=O)[nH]c1=O | · | i
c1ccc(NC2=NCCS2)cc1 | · | i
SMILES | KCNQ2 pot | KCNQ2 block
Oc1ccccc1CN(CCc1ccccc1)Cc1ccccc1 | -6 | -6*
Cc1ccc(-n2c(O)c(C=NCc3ccco3)c(=O)[nH]c2=S)cc1C | · | i
Cc1nn(Cc2c(Cl)cccc2Cl)c(Cl)c1C(=O)O | 0.79 | i
NC(=O)CN1CCCC1=O | 0.63 | i
CC/C=C/CC(=O)N[C@@H](c1ccccc1)[C@@H](O)C(=O)O[C@H]1C[C@@]2(O)[C@@H](OC(=O)c3ccccc3)C3[C@](C)(C(=O)[C@H](OC(C)=O)C(=C1C)C2(C)C)[C@@H](O)C[C@H]1OC[C@@]31OC(C)=O (stereo partly drawn) | -5.6 | -5.6*
COc1cc(OC)c([C@H]2C=C(C)[C@H]3C[C@@H]2C3(C)C)c(OC)c1 | 1.5 | i
CN(C)c1ccc(/C=C/C=C/c2sc3ccccc3[n+]2C)cc1 | 0.07 | i
C/C1=C\[C@@H](C)C/C=C/[C@H]2[C@@H]3O[C@]3(C)[C@@H](C)[C@H]3[C@H](Cc4c[nH]c5ccccc45)NC(=O)[C@]32C(=O)/C=C/C(=O)[C@@H]1O | 8.3* | i
Clc1cnc(Oc2ccc(Oc3ncc(Cl)cc3Cl)cc2)c(Cl)c1 | -5.6 | -5.6*
CC(Cc1ccccc1)N1C(=O)c2ccccc2C1=O (stereo not drawn) | · | i
O=C1NC(=O)[C@]2(Cc3ccccc3N3CCN(c4ccccc4)CC32)C(=O)N1c1ccccc1 (stereo partly drawn) | -6.1 | -6.1*
Cc1cc([N+](=O)[O-])c(Cl)cc1NC(=O)C(C)C | 0.97 | i
CCOC(=O)c1c(NC(=O)C(c2ccccc2)c2ccccc2)sc2c1C1CCN2CC1 | -7.2 | -7.2*
Cc1ccc(N2C(=O)NC(=O)C3(Cc4ccccc4N4CCN(c5ccccc5)CC43)C2=O)cc1 (stereo not drawn) | -7.1 | -7.1*
CCOc1ccc(-c2cc(C)[n+](CCN3CCOCC3)c(-c3ccc(OCC)cc3)c2)cc1 | · | i
